Only some compounds are listed: those with a hit (about 7.4% of all), similar ones and a draw of the others.
FLuc counter: qHTS profiling assay for firefly luciferase inhibitor/activator using purifed enzyme and Km concentrations of substrates (counterscreen for miR-21 project); Luciferin 4-monooxygenase (Photinus pyralis), P08659; purified FLuc, Km substrates, luminescence inhibition; Potency, µM (series often up to 57.5 µM), actives largely listed as inhibitors; actives 6.9% (n = 360,000); note: nearly all actives have a fitted effect of over 55% in size
Target sequence (P08659 whole entry, looked up): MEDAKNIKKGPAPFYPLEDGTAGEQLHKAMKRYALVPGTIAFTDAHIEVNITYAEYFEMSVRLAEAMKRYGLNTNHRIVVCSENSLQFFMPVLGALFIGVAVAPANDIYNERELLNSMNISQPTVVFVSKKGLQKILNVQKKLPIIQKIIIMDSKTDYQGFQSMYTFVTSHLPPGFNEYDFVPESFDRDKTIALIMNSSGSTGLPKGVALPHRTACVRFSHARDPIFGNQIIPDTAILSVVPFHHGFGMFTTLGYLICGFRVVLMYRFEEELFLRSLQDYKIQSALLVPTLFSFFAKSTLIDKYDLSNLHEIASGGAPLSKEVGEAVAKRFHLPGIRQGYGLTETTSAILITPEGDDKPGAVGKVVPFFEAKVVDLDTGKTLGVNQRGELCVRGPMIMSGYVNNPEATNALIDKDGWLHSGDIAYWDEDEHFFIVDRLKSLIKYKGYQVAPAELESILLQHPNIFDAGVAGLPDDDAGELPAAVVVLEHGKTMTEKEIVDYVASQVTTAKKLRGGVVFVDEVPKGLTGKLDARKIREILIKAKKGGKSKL
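Biochemical qHTS of compounds, final roughly 60 µM downward over six points, against 10 nM purified firefly luciferase using Km concentrations of substrates (10 uM D-luciferin, 10 uM ATP) in Tris acetate pH 7.5 buffer; luminescence output.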
Rab9 prom act: qHTS Assay for Rab9 Promoter Activators | Potency, µM (highest dose often 9.22 µM), most hits filed as activators | actives 2.8% (n = 320,000) | Huh7 Rab9 promoter-luciferase reporter, luminescence, 24 h; note: nearly all actives have a fitted effect of over 60% in size
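Stable Rab9-luc Huh7, 1500 cells/well, 2 h settle; cmpd in DMSO, 24 h, 37 °C/5% CO2; luciferase reagent 10 min RT; luminescence.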
ELG1 genotox: qHTS screen for small molecules that induce genotoxicity in human embryonic kidney (HEK293T) cells expressing luciferase-tagged ELG1. actives 1.3% (n = 330,000). HEK293T ELG1-luciferase reporter, luminescence, 16 h. Potency, µM (top dose mostly 46 µM), hits mostly activators. AID 504466, 2011; note: nearly all actives have a fitted effect of over 60% in size
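HEK293T cells expressing luciferase-tagged ELG1 were exposed to compound or DMSO vehicle for 16 hr at 37 °C and 5% CO2. Luciferase activity was then measured with ONE-Glo after 30 min at room temperature.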
NPC1 promoter act: qHTS Assay for NPC1 Promoter Activators; Huh7 NPC1 promoter luciferase reporter, 24 h; actives 2.4% (n = 320,000); Potency, µM (titrated, usually from 9.22 µM), usual class: activators; note: nearly all actives have a fitted effect of over 60% in size
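Luminescence from an NPC1 promoter-driven luciferase reporter in stably transfected Huh7 cells was measured after 24 h compound treatment at 37 °C, followed by 10 min ambient incubation with luciferase detection reagent.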
SMN2 splice up: qHTS Assay for Enhancers of SMN2 Splice Variant Expression; HEK293 SMN2-luciferase splicing reporter, luminescence, 30-36 h; Potency, µM (doses to about 46.1 µM), hits mostly activators; actives 2.8% (n = 210,000); note: nearly all actives have a fitted effect of over 55% in size
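qHTS luciferase splicing reporter: luminescence rises when SMN2 exon 7 is included in transfected HEK293 cells. Compound exposure lasted 30-36 h at 37C, with 4.5 mM final sodium butyrate as control, followed by a ONE-Glo read.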
A number is an active result; 0 = inactive; ? = inconclusive; - = no result given; [ ] = dose if it differs, or a comment. Calls come from the whole dose curve; as a rule, active = well fitted curve in the direction sought with a large enough effect; inconclusive = small, poorly fitted or top-dose-only effect, or another doubt; inactive = no such curve, though single readings can be large; an effect the other way counts as inactive or inconclusive.

SMILES	FLuc counter	Rab9 prom act	ELG1 genotox	NPC1 promoter act	SMN2 splice up
Cc1cc(O)ccc1N/C=C/c1onc(C)c1[N+](=O)[O-]	?	2.5µM	?	3.2µM	20µM
N#Cc1ccccc1NC(=O)C(=O)NCCc1csc2nc(-c3cccc(F)c3)nn12	0	-	-	-	-
Cc1cc(C(=O)CN2C(=O)NC3(CCCCCC3)C2=O)c(C)n1C	?	?	0	0	-
CCN(c1ccc(NC(=O)c2ccc(N3CCCC3=O)cc2)cc1)C(C)C	?	0	6.5µM	0	-
COC(=O)c1ccc(N=NNc2cccc(Br)c2)cc1	7.6µM	1.3µM	?	1.3µM	5µM
COc1cccc(Nc2ncnc3ccccc23)c1	11µM	?	4.6µM	?	14µM
CCN(CC)C(=O)CNC(=O)c1nn(-c2ccc(OC)c(Cl)c2)c(=O)c2ccccc12	?	0	0	0	-
Oc1ccc(-c2nccc(-c3ccccn3)n2)cc1	16.9µM	?	?	?	-
O=C(CNC(=O)c1ccc2c(c1)OCCO2)N/N=C/c1ccc([N+](=O)[O-])cc1	0	0	?	0	-
CC(=O)Nc1ccc(NC(=O)C(C)OC(=O)/C(C#N)=C/c2ccc(N(C)C)cc2)cc1 (stereo not drawn)	9.53µM	?	18.3µM	0	-
CCCNC(=O)c1cc(Cl)c(NC(=O)C2=CSCCO2)cc1OC	19µM	?	0	?	-
O=c1[nH]c(/C=C2\C=Nc3ccccc32)c(O)n1Cc1ccccc1F	0	0	0	0	0
O=C(N/N=C/c1cccnc1)c1cccc(NC(=O)c2ccc(Cl)cc2)c1	0	0	0	0	-
CN(C)c1ccc(/C=C2\SC(=S)N(Nc3ncc(C(F)(F)F)cc3Cl)C2=O)cc1	9.5µM	0	0	0	0
CN(C)c1ccc(NC2=C(Cl)C(=O)c3ccccc3C2=O)cc1	7.57µM	0	?	0	0
O=C(Nc1ccccc1)c1ccc(-c2ccc([N+](=O)[O-])cc2)o1	13.5µM	0	0	?	-
CC(=O)Nc1cccc(OCC(=O)Nc2ccccc2)c1	?	3.2µM	10µM	3.5µM	22µM
Cc1ccc(C)c(NC(=O)Nc2cc3c(cc2N2CCCCC2)n(C)c(=O)n3C)c1	0	-	-	-	0
COc1ccccc1Nc1nc(-c2ccc(F)cc2)c2c(n1)-c1ccccc1OC2	0	-	-	-	-
COc1cccc(-c2cn3nc4c(nc3n2)CCCC4)c1	0.76µM	0.71µM	?	0.63µM	1.6µM
Cc1ccc(S(=O)(=O)Oc2ccccc2/C=N/O)cc1	0	0	0	0	0
Cc1cn(-c2ccccc2)c(C)c1/C=N\Nc1nc(N2CCOCC2)nc(N2CCOCC2)n1	19µM	0	0	0	0
COc1ccc(-c2csc(Nc3cc(C)ccn3)n2)cc1C	8.5µM	?	0	0	-
CSCCC(NC(=O)c1ccc(C(C)(C)C)cc1)C(=O)OCC(=O)N1CCCC1=O (stereo not drawn)	21µM	0	0	0	-
Nc1nc(-c2ccccc2)c(N=Nc2cccc3ccccc23)s1	27µM	0	0	0	0
SMILES	FLuc counter	Rab9 prom act	ELG1 genotox	NPC1 promoter act	SMN2 splice up
CCc1cc2c(cc3c(=O)n(CC(=O)N4CCN(c5cccc(C)c5C)CC4)nc(CC)n32)s1	0	-	-	-	0
C/C(=N\Nc1ccccc1[N+](=O)[O-])c1ccccc1O	5.4µM	0	21µM	0	-
CCOC(=O)Cn1c(=O)oc2cc(S(=O)(=O)N3CCN(c4cccc(C)c4)C(C)C3)ccc21 (stereo not drawn)	0	-	-	-	0
Cc1nccc(-c2cc(-c3ccc(Cl)cc3Cl)no2)n1	2.4µM	1.1µM	?	1.4µM	-
CCOc1ccc(NC(=O)c2cc(=O)c3ccc(C)c(C)c3o2)cc1	0	-	-	-	0
CC(=O)OCCC(C)CCC=C(C)C (stereo not drawn)	-	-	-	-	0
CCOc1ccc2oc(C(=O)O)c(C)c2c1	?	0	0	0	-
Cc1c(C(=O)OCC(C)(C)CN(C)C)oc2ccccc12	19µM	0	?	0	0
COc1ccc(NC(=O)c2ccc(N3CCOCC3)nc2)cc1	0	0	0	0	-
CC(C)(C)c1ccc(C(=O)Nc2ccc(N3CCOCC3)cc2)cc1	?	0	0	0	0
CCCCc1cc2c(cn1)=C(OC(=O)c1cccs1)C(C)(OC(=O)CC)C(=O)C=2 (stereo not drawn)	-	-	-	-	0[9.22 µM]
COc1ccc(-c2noc(-c3ccc(N4CCN(c5ccc(OC)cc5)CC4)c([N+](=O)[O-])c3)n2)cc1	0	-	-	-	-
